For the first assay, the target named is NFE2L1. The experiment in a line: pooled miR-30 sensor sort-seq; sequence = guide strand. Conditions: shRNA.
Regarding TTGTCCAGGTCTATGCTCTTGG, the sensor-assay potency score (higher = more potent) was -0.582. For the sequence TTTCGCTTTCTCGCACCCCGTT, the sensor-assay potency score (higher = more potent) is -0.883. On the same count and under the same terms, in the case of TTGATGATTTTGTCATTGGTGA it was -0.465.

With TAAGTATCCACGTCCACCCGTA, the sensor-assay potency score (higher = more potent) came out at 0.169. On to TTATGCTGGAAATGTCTGCTGG, for which the sensor-assay potency score (higher = more potent) is -0.294. TAAGTCTCCACTGACTGGGGGG returned a sensor-assay potency score (higher = more potent) of -0.685. On to TTCCTGTACACTGACCCGCAGT, for which the sensor-assay potency score (higher = more potent) was -0.906. Still for that read-out and setting: with TCGTCCGTTCTCATCTCGCAGC the figure was -1.23; with TAATTGTCCAGGTCTATGCTCT, -0.487. Same read-out and setting: with TTGAATATTGGGCATCTCCTTT the figure was -0.276; with TTACTCAACACAAGCATTCTAG, 0.0111.

In turn, TTAGCAGCTTTGAATATTGGGC returned a sensor-assay potency score (higher = more potent) of -0.506.

The target of another assay is NFYC. Described as above. The note with it: shRNA.
In turn, AAATATTGCATCTTTCTGCTGG had a sensor-assay potency score (higher = more potent) of 0.522. As for TAGAGCTGCTGTCCATCTGTGA, the sensor-assay potency score (higher = more potent) was -0.297.

Regarding TAATCTTCTTAATACGAGCCAG, the sensor-assay potency score (higher = more potent) is -0.951. TAGCATTGGACACACACTCAAC showed a sensor-assay potency score (higher = more potent) of -0.948.

Regarding TCTTGGAACAATATCGATGAGA, the sensor-assay potency score (higher = more potent) was -0.931. Turning to TAAGCGGATATACTGCAGCTGG, the sensor-assay potency score (higher = more potent) is -0.727. Turning to TATTGCATCTTTCTGCTGGAGA, the sensor-assay potency score (higher = more potent) was -0.521.

ATCTCTTGGAACAATATCGATG registered a sensor-assay potency score (higher = more potent) of -1.33.

In the case of TTGAGTGCCTGATACAGGCTGG, the sensor-assay potency score (higher = more potent) is -0.146. On the same count and under the same terms, in the case of TTATCTTCTGTGTGAATCCAGG it was -0.977. As for TGTGTTAGTGATGATCTGCTGC, the sensor-assay potency score (higher = more potent) was 0.227. Take TTGCTGGATCTGGTAGAGCTGC: the sensor-assay potency score (higher = more potent) was -1.31.

Values taken from the OligoGym collection.
Further: reference of the scale not given here.
